For 40 molecules, Potency and activity change, negative = inhibition results are on record in PubChem BioAssay AID1508636 (National Center for Advancing Translational Sciences (NCATS), 2021).

Each structure is given as a SMILES string. Inconclusive results are not listed. Values without a mark were called inactive. Calls of active or inactive are those of the source. The call rests on the fitted dose curve; in most records, active means well fitted inhibition curve with a large enough effect; inconclusive means small, poorly fitted or top-dose-only effect; inactive means flat fitted curve, though single readings scatter. Where a SMILES comes first, the peptide text is derived from it. [ ]: non-standard residue; d: D form. The star is where a group is joined. Cbz = O=C(OCc1ccccc1)*; Nva = CCC[CH](N)C(=O)O

ATP-dependent translocase ABCB1 (Homo sapiens), sequence (P08183 whole entry, looked up): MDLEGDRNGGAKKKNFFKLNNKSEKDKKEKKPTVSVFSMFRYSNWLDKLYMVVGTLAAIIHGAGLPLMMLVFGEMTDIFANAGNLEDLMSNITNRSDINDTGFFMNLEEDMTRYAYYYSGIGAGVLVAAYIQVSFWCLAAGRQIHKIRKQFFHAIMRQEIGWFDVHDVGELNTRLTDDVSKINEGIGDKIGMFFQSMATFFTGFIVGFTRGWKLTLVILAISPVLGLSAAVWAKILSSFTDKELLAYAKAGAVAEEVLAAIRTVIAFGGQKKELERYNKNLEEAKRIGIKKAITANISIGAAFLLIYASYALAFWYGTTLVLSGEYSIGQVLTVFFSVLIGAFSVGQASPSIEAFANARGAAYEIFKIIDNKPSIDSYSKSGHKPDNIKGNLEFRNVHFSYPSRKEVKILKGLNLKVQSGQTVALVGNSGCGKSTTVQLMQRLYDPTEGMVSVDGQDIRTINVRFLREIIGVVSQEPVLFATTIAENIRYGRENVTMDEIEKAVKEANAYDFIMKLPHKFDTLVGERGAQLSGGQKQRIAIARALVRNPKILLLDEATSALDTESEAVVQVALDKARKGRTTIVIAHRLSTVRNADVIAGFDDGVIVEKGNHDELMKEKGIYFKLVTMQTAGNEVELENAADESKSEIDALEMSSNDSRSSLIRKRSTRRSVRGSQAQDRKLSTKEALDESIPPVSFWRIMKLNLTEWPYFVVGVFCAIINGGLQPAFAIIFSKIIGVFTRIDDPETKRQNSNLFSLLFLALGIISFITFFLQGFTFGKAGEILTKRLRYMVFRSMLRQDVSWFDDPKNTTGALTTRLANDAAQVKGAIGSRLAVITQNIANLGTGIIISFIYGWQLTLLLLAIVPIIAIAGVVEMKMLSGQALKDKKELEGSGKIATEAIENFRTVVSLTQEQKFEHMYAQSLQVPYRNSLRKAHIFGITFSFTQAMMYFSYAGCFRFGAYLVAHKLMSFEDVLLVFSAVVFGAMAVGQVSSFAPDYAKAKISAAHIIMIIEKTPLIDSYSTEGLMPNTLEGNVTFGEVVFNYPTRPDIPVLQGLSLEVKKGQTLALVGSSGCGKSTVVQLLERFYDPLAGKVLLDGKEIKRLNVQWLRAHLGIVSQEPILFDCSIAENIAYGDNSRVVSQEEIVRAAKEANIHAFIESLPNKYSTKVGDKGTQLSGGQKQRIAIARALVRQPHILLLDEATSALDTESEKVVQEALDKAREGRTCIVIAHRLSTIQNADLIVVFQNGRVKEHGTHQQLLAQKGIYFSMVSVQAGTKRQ

This assay concerns the target ATP-dependent translocase ABCB1 (Homo sapiens) (UniProt P08183). In words: qHTS for characterization and localization of zebrafish homologs of the human ABCB1 multidrug transporter: P-gp overexpressing MDR-19 cells. Particulars: MDR-19 cells overexpressing P-gp, CellTiter-Glo luminescence viability, 72 h; series mostly up to 46.1 µM. The text has this: The zebrafish has emerged as a potential model to study the blood-brain barrier (BBB) given its similarities with mammalian systems. However, little information has been available with regard to homologous ATP-binding cassette transporters expressed at the zebrafish BBB. Two transporters that are highly expressed at the human BBB are P-glycoprotein (P-gp, encoded by the ABCB1 gene) and ABCG2 (encoded by the ABCG2 gene). In this study, we focus on characterization of P-gp homologs in the zebrafish, which has two genes that are homologous to human ABCB1 - abcb4 and abcb5. We generated stably-transfected cell lines to determine their substrate specificities. […] Zebrafish abcb4 also colocalized with claudin 5 expression in brain endothelial cells.
A high-throughput screen was performed as previously described on empty vector transfected cells, P-gp-overexpressing MDR-19 cells and cells transfected with full-length zebrafish abcb4 (ZF Abcb4) or abcb5 (ZF Abcb5). Briefly, cells were plated into 1536-well plates at a density of 500 cells/well in 5 uL media. P-gp substrate compounds (approximately 90) selected from our previous study were then added at varying concentrations using a 1536-head pin tool (Kalypsis, San Diego, CA) and plates were incubated at 37C in 5% CO2 for 72 h. CellTiter-Glo reagent (Promega) was dispensed into the wells, incubated for 5 min and luminescence was read on a ViewLux instrument (Perkin-Elmer).
Cytotoxic compounds were defined as those that yielded a curve class of -1.1, -1.2, -2.1, -2.2, -2.3, or -2.4, a maximum response of >50% and an AC50 of < 10 uM. All compounds from screening analysis were tested in Vector (empty vector control), MDR-19 (P-gp overexpressing), zebrafish abcb4 (ZF Abcb4) and abcb5 (ZF Abcb5) expression cell lines.
1. Tobie D Lee, Olivia W Lee, Kyle R Brimacombe, Lu Chen, Rajarshi Guha, Sabrina Lusvarghi, Bethilehem G Tebase, Carleen Klumpp-Thomas, Robert W Robey, Suresh V Ambudkar, Min Shen, Michael M Gottesman, Matthew D Hall. A High-Throughput Screen of a Library of Therapeutics Identifies Cytotoxic Substrates of P-glycoprotein. Mol Pharmacol. 2019, Nov;96(5):629-640.
As for `CCN1CCN(Cc2ccc(NC(=O)Nc3ccc(Oc4cc(NC)ncn4)cc3)cc2C(F)(F)F)CC1`, the Potency entry was “inactive”.
In the case of `NC(=O)Nc1cc(-c2cccc(F)c2)sc1C(=O)N[C@H]1CCCNC1`, the Potency is 8.33 µM (active).
In the case of `CC(C)CC(=O)Nc1n[nH]c2c1CN(C(=O)C1CCN(C)CC1)C2(C)C`, the Potency entry is “inactive”.
Still for that read-out and setting: the figure for `COc1cccc2c1C(=O)c1c(O)c3c(c(O)c1C2=O)C[C@@](O)(C(=O)CO)C[C@H]3O[C@H]1C[C@H](N)[C@@H](O)[C@H](C)O1` is 11.8 µM (active); for `C=CCNC1=C2CC(C)CC(OC)C(O)C(C)/C=C(\C)C(OC(N)=O)C(OC)/C=C/C=C(\C)C(=O)NC(=CC1=O)C2=O` (stereo not given) it is 10.5 µM (active); for `Cc1[nH]c2ccccc2c1CCNCc1ccc(/C=C/C(=O)NO)cc1` it is 1.32 µM (active).
Same read-out and setting: the figure for `CC[C@@H]1C(=O)N(C)c2cnc(Nc3ccc(C(=O)NC4CCC(N5CCN(CC6CC6)CC5)CC4)cc3OC)nc2N1C(C)C` (stereo not given in full) is 2.35 µM (active).
Regarding `CN(C)C1CCN(C(=O)c2ccc(NC(=O)Nc3ccc(-c4nc(N5CCOCC5)nc(N5CCOCC5)n4)cc3)cc2)CC1`, the Potency entry is “inactive”.
The same measure, in the same setting: the same measure for `O=C(NC1CCNCC1)c1[nH]ncc1NC(=O)c1c(Cl)cccc1Cl`: “inactive”; for `O=C(NC1CC1)c1cccc(-c2ccc3c(NC(=O)C4CC4)n[nH]c3c2)c1`: “inactive”.
Still for that read-out and setting: the same measure for `CC1(C)CC(NC(=O)C(=O)Nc2ccc(Br)cc2)CC(C)(C)N1`: “inactive”; for `CC(NCc1ccc2c(c1)nc(NC(=O)c1ccc(-c3cn[nH]c3)s1)n2CC(C)(C)O)C(C)(C)C` (stereo not given): 2.96 µM (active); for `COc1cc2ncn(-c3cc(OCc4ccccc4C(F)(F)F)c(C(N)=O)s3)c2cc1OC`: 5.4 µM (active).
Still for that read-out and setting: the figure for `CN(c1ncccc1CNc1nc(Nc2ccc3c(c2)CC(=O)N3)ncc1C(F)(F)F)S(C)(=O)=O` is 18.7 µM (active); for `CO[C@H]1/C=C/C=C/C=C/C[C@H](OC(=O)[C@@H](C)NC(=O)C2CCCCC2)[C@H](C)[C@@H](O)/C(C)=C/CCc2cc(O)cc(c2)NC(=O)C1` it is “inactive”.
`CN(C)C1CCN(C(=O)c2ccc(NC(=O)Nc3nc(N4CCOCC4)nc(N4CCOCC4)n3)cc2)CC1`: the Potency entry is “inactive”.
The same measure, in the same setting: the figure for `CC(C)C[C@H](NC(=O)[C@@H](NC(=O)c1cccc(-c2ccccc2)n1)[C@@H](C)O)B(O)O` is 0.372 µM (active); for `Cc1ccc(C(=O)N(CCCN)[C@@H](c2oc3cc(Cl)ccc3c(=O)c2Cc2ccccc2)C(C)C)cc1` it is 13.2 µM (active).
Same read-out and setting: the figure for `CC(=O)O[C@@H]1C[C@H](O)[C@@]23CO[C@@H](O)C1(C)[C@@H]2C[C@@H](O)[C@]1(C)[C@@H]3C(=O)[C@H](OC(C)=O)[C@@]2(C)[C@H](c3ccoc3)C[C@H]3O[C@]321` is 3.72 µM (active); for `CC1(C)CC[C@]2(C(=O)OC3OC(CO)C(O)C(O)C3O)CC[C@]3(C)C(=CCC4[C@@]5(C)CC[C@H](OC6OC(C(=O)O)C(O)C(O)C6O)C(CO)(CO)C5CC[C@]43C)[C@@H]2C1` (stereo not given in full) it is “inactive”.
As for `C#CCN(Cc1cc2c(=O)n(C)c(CN3CCN(C)CC3)nc2cc1Cl)c1ccc(C(=O)NCc2cccnc2)cc1`, the Potency result is “inactive”.
Take `C=C1CO[C@@]2(O[C@H]3CC4C5CC=C6C[C@@H](O)C[C@@H](O[C@@H]7OC[C@H](O)[C@H](O[C@@H]8OC[C@@H](O)[C@H](O)[C@H]8O)[C@H]7O[C@@H]7O[C@@H](C)[C@H](OC(C)=O)[C@@H](OC(C)=O)[C@H]7OC(C)=O)[C@]6(C)C5CC[C@]4(C)[C@@H]3[C@@H]2C)[C@@H](O)[C@H]1OC1OC(C)C(O)C(O)C1O` (stereo not given in full): the activity change, negative = inhibition was 3.31% [at 8.96 µM].
Turning to `COc1cc2c(NC3CCN(C(C)C)CC3)nc(N3CCCN(C)CC3)nc2cc1OCCCN1CCCC1`, the Potency entry was “inactive”.
On the same count and under the same terms, the figure for `CN(C)c1ccc(C(=C2C=CC(=[N+](C)C)C=C2)c2ccc(N(C)C)cc2)cc1` is 4.69 µM (active).
On the same count and under the same terms, the same measure for `COC[C@H](NC(=O)c1cnc(C)s1)C(=O)N[C@@H](COC)C(=O)N[C@@H](Cc1ccccc1)C(=O)[C@@]1(C)CO1`: 0.59 µM (active); for `C[C@@H](Oc1cc(-n2cnc3ccc(CN4CCN(C)CC4)cc32)sc1C(N)=O)c1ccccc1C(F)(F)F`: 0.469 µM (active).
Still for that read-out and setting: the same measure for `C/C=C1/NC(=O)C2CSSCCC=CC(CC(=O)NC(C(C)C)C(=O)N2)OC(=O)C(C(C)C)NC1=O` (stereo not given): 7.43 µM (active); for `C=CCn1c(=O)c2cnc(Nc3ccc(N4CCN(C)CC4)cc3)nc2n1-c1cccc(C(C)(C)O)n1`: 4.69 µM (active); for `C[C@@]12O[C@@H](C[C@]1(O)CO)n1c3ccccc3c3c4c(c5c6ccccc6n2c5c31)CNC4=O`: 8.33 µM (active).
For `COc1cc(N2CCC(O)CC2)ccc1Nc1nc(Nc2ccccc2S(=O)(=O)C(C)C)c2[nH]cnc2n1`, the Potency entry was “inactive”.
Still for that read-out and setting: the entry for `COc1cc2c(NC3CCN(C(C)C)CC3)nc(N3CCCN(C)CC3)nc2cc1OCCOCCN(C)C` is “inactive”.
Regarding `C[C@@H]1O[C@@H](O[C@H]2[C@@H](OC(=O)[C@]34CCC(C)(C)CC3C3=CCC5[C@@]6(C)C[C@H](O)[C@H](O[C@@H]7O[C@H](CO)[C@@H](O)[C@H](O)[C@H]7O[C@@H]7OC[C@@H](O)[C@H](O)[C@H]7O)[C@@](C)(C(=O)O)C6CC[C@@]5(C)[C@]3(C)CC4)OC[C@H](O)[C@@H]2O)[C@H](O)[C@H](O)[C@H]1O[C@@H]1OC[C@@H](O)[C@H](O)[C@H]1O` (stereo not given in full), the activity change, negative = inhibition was -1.44% [at 8.96 µM].
Turning to `CN(C)C/C=C/C(=O)Nc1cccc(C(=O)Nc2ccc(Nc3nccc(-c4cccnc4)n3)cc2)c1`, the Potency entry was “inactive”.
The same measure, in the same setting: the figure for `CC(C)C[C@@H](C=O)NC(=O)[C@H](CC(C)C)NC(=O)[C@H](CC(C)C)NC(=O)OCc1ccccc1` (Cbz-Leu-Leu-Leu-aldehyde) is 3.72 µM (active); for `COc1ccc(CC2C(=O)NC(C)C(=O)N(C)C3Cc4ccc(cc4)Oc4cc(ccc4OC4OC(CO)C(O)C(O)C4O)CC(C(=O)NC(C)C(=O)NC(C)C(=O)N2C)N(C)C3=O)cc1` (stereo not given) it is “inactive”.
Still for that read-out and setting: the entry for `CCN(CC)Cc1ccc(C(=O)N(CCc2ccccc2OC)[C@@H]2CCNC2)cc1` is “inactive”; for `CC(C)C[C@H](NC(=O)[C@H](CCc1ccccc1)NC(=O)CN1CCOCC1)C(=O)N[C@@H](Cc1ccccc1)C(=O)N[C@@H](CC(C)C)C(=O)[C@@]1(C)CO1` it is 0.743 µM (active).
The same measure, in the same setting: the same measure for `Cc1cc(Nc2cc(NC(=O)c3c(Cl)cccc3Cl)ccn2)nc(N)n1`: 13.2 µM (active); for `Cc1ccc(-c2ncn(-c3ccc(Nc4nccc(-c5cccc(N6CCOCC6)c5)n4)cc3)n2)cn1`: 3.72 µM (active); for `CCCC(C=O)NC(=O)C(CC(C)C)NC(=O)C(CC(C)C)NC(=O)OCc1ccccc1` (stereo not drawn) (Cbz-Leu-Leu-[Nva]-aldehyde; configuration not given here): 4.18 µM (active).
